{"source": "PubChem BioAssay (Tox21)", "note": "Inconclusive results are not listed. Values without a mark were called inactive. The call rests on the fitted dose curve; in most records, active means well fitted cell-killing curve with a large enough effect in the repeat runs; inconclusive means weak or mixed curves, or effect the other way; inactive means flat fitted curve, though single readings scatter. On the % scale 0 is the no-effect control and ±100 the full control effect.", "data": [{"experiment": "qHTS assay to identify small molecule agonists of the sonic hedgehog signaling (Shh) pathway - cell viability counter screen (AID 1259366); further: nearly all actives have a fitted effect of over 50% in size", "details": "NIH/3T3 Gli1-Luc viability, CellTiter-Fluor, 24 h; series mostly up to 92.4 µM; viability change, negative = cytotoxic: at the top concentration", "source_text": "National Center for Advancing Translational Sciences [NCATS]\nNIH Chemical Genomics Center [NCGC]\nU.S. Environmental Protection Agency [EPA]\nNational Institutes of Environmental Health Sciences [NIEHS]\nNational Toxicology Program [NTP]\nU.S. Food and Drug Administration [FDA]\nThe sonic hedgehog (Shh) pathway is essential for normal embryonic development. Dysregulation of the Shh pathway can cause severe developmental defects in organs. Therefore chemicals that interfere with the pathway are potential developmental toxicants. A cell line designated 3T3Gli1-Luc (DMB/OARSA/CFSAN/FDA, Laurel, MD), a NIH/3T3 derived clone containing stably integrated Gli1-Luc reporter is used to detect chemical interference of the Shh pathway, by changes in the expression of the firefly Luc gene under the control of the Gli1 transcriptional response element. This cell line was used to screen Tox21 libraries for identifying and prioritizing the potential developmental toxicants that interfere Shh pathway. The cytotoxicity of the compounds was tested in parallel by measuring the cell viability using CellTiter-Fluor assay system (Promega, Madison, WI) in the same wells.\nTox21 Assay Protocol Summary:\n3T3 Gli1-Luc cells were dispensed at 2,000 per well in 5uL of culture medium into white solid bottom 1536-well plates (Greiner Bio-One, Monroe, NC) using a Multidrop Combi (Thermo Scientific, Waltham, MA) dispenser. The assay plates were incubated at 37 C and 5% CO2 for 4hr, and then 23nL of compounds dissolved in DMSO and positive control were transferred using a Pintool station (Wako, San Diego, CA). The assay plates were incubated at 37C and 5% CO2 for 24hr. For viability read, after 23hr of compound treatment, 1uL of CellTiter-Fluor reagent (Promega Corporation, Madison, WI) was added to each well of the assay plates using Flying Reagent Dispenser (FRD, Aurora Discovery, San Diego, CA) and incubated the assay plates at 37C for 1hr. The fluorescence signal was quantified using a ViewLux plate reader (Perkin Elmer, Shelton, CT).", "values": [{"smiles": "CCOCCOCCOCC", "viability change, negative = cytotoxic": "1.76%"}, {"smiles": "CCOC(=O)/C=C/c1ccccc1", "viability change, negative = cytotoxic": "-0.0196%"}, {"smiles": "CCc1ccc(C=O)cc1", "viability change, negative = cytotoxic": "2.1%"}, {"smiles": "CCN(C)C(=O)Oc1cccc([C@H](C)N(C)C)c1", "viability change, negative = cytotoxic": "-0.136% [at 42.5 µM]"}, {"smiles": "BrCc1cccc(Oc2ccccc2)c1", "viability change, negative = cytotoxic": "3.25%"}, {"smiles": "CC(C)C[C@H](NC(=O)CNC(=O)[C@H](Cc1ccc(O)cc1)NC(=O)[C@H](CO)NC(=O)[C@H](Cc1c[nH]c2ccccc12)NC(=O)[C@H](Cc1cnc[nH]1)NC(=O)[C@@H]1CCC(=O)N1)C(=O)N[C@@H](CCCN=C(N)N)C(=O)N1CCC[C@H]1C(=O)NCC(N)=O", "note": "(stereo in doubt)", "viability change, negative = cytotoxic": "2.07% [at 42.5 µM]"}, {"smiles": "c1ccc2nccnc2c1", "viability change, negative = cytotoxic": "3.14%"}, {"smiles": "Cc1ccccc1OCC(O)CO", "note": "(stereo not given)", "viability change, negative = cytotoxic": "4.95% [at 42.5 µM]"}, {"smiles": "C#CC(C)N(C)C(=O)Nc1ccc(Cl)cc1", "note": "(stereo not given)", "viability change, negative = cytotoxic": "-0.0245%"}, {"smiles": "Cc1nc2n(c(=O)c1CCN1CCC(c3noc4cc(F)ccc34)CC1)CCC[C@H]2O", "viability change, negative = cytotoxic": "-0.31% [at 19 µM]"}, {"smiles": "CC(C)=O", "viability change, negative = cytotoxic": "1.38%"}, {"smiles": "CCCCOC(=O)c1ccccc1", "viability change, negative = cytotoxic": "2.62%"}, {"smiles": "CC(=O)c1sc(C)nc1C", "viability change, negative = cytotoxic": "3.55%"}, {"smiles": "CC(C(=O)O)c1ccc2c(c1)CC(=O)c1ccccc1S2", "note": "(stereo not given)", "viability change, negative = cytotoxic": "2.93% [at 42.5 µM]"}, {"smiles": "C=C(C)C(=O)OCC(C)(C)COC(=O)C(=C)C", "viability change, negative = cytotoxic": "-3.55%"}, {"smiles": "C=C(C)C1CCC(C)(O)CC1", "note": "(stereo not given)", "viability change, negative = cytotoxic": "-0.249%"}, {"smiles": "OCCCCC(O)CO", "note": "(stereo not given)", "viability change, negative = cytotoxic": "0.141%"}, {"smiles": "CC(C)CC(C)CC(C)CC(C)COC(=O)c1ccccc1C(=O)OCC(C)CC(C)CC(C)CC(C)C", "note": "(stereo not given)", "viability change, negative = cytotoxic": "-3.65%"}, {"smiles": "CCCCCCOc1ccccc1C(N)=O", "viability change, negative = cytotoxic": "7.13% [at 42.5 µM]"}, {"smiles": "COCCOCCOCCOCCO", "viability change, negative = cytotoxic": "5.23%"}, {"smiles": "Cc1cccc(OCC(O)CNC(C)(C)C)c1C", "note": "(stereo not given)", "viability change, negative = cytotoxic": "8.09% [at 42.5 µM]"}, {"smiles": "CCCN1C[C@H](CSC)C[C@@H]2c3cccc4[nH]cc(c34)C[C@H]21", "viability change, negative = cytotoxic": "-3.62% [at 42.5 µM]"}, {"smiles": "C=CCCCCCCCCCCCC", "viability change, negative = cytotoxic": "1.92%"}, {"smiles": "COc1cc(N)ccc1C", "viability change, negative = cytotoxic": "-0.673%"}, {"smiles": "C[C@@H](O)[C@H]1C(=O)N2C(C(=O)O)=C(SCCN=CN)C[C@H]12", "viability change, negative = cytotoxic": "-0.449% [at 42.5 µM]"}, {"smiles": "N[C@@H](CCC(=O)Nc1ccc([N+](=O)[O-])cc1)C(=O)O", "viability change, negative = cytotoxic": "-18.8%"}, {"smiles": "CN1CCN(CC(=O)N2c3ccccc3C(=O)Nc3cccnc32)CC1", "viability change, negative = cytotoxic": "1.72% [at 8.39 µM]"}, {"smiles": "COc1ccc2c(c1)C(=O)N(CCc1ccc(S(=O)(=O)NC(=O)NC3CCCCC3)cc1)C(=O)C2(C)C", "viability change, negative = cytotoxic": "0.58% [at 42.5 µM]"}, {"smiles": "Cc1c(I)c(=O)n(-c2ccccc2)n1C", "viability change, negative = cytotoxic": "10.1% [at 42.5 µM]"}, {"smiles": "O=S(=O)(O)CCN1CCN(CCO)CC1", "viability change, negative = cytotoxic": "11.1%"}, {"smiles": "CCCCCCOC(=O)CC", "viability change, negative = cytotoxic": "1.62%"}, {"smiles": "Cc1[nH]cnc1-c1ccc(Cl)cc1", "viability change, negative = cytotoxic": "-5.03% [at 42.5 µM]"}, {"smiles": "CC(=O)Nc1ccc(S(=O)(=O)Cl)cc1", "viability change, negative = cytotoxic": "-1.45%"}, {"smiles": "CC/C=C\\CC1=C(C)CCC1=O", "viability change, negative = cytotoxic": "0.859%"}, {"smiles": "CCCCOCCOC(=O)COc1nc(Cl)c(Cl)cc1Cl", "viability change, negative = cytotoxic": "6.76%"}, {"smiles": "CC(=C(CCOC(=O)C(C)C)SSC(CCOC(=O)C(C)C)=C(C)N(C=O)Cc1cnc(C)nc1N)N(C=O)Cc1cnc(C)nc1N", "viability change, negative = cytotoxic": "3.7% [at 42.5 µM]"}, {"smiles": "CCOC(=O)CC(=O)c1ccccc1", "viability change, negative = cytotoxic": "-3.87%"}, {"smiles": "NCCN1CCOCC1", "viability change, negative = cytotoxic": "-0.797%"}, {"smiles": "O=C1O[C@@H]2[C@@H](O)[C@H](O)O[C@@H]2[C@H]1O", "viability change, negative = cytotoxic": "-0.65%"}, {"smiles": "CC(C)(C)c1nnc(NS(=O)(=O)c2ccc(N)cc2)s1", "viability change, negative = cytotoxic": "-0.858% [at 42.5 µM]"}]}]}
